FXN GAA850 act: frataxin GAA850 promoter activation | HEK293 lucGAA850 FXN promoter luciferase reporter, 24 h; percent of 10 µM SAHA response | activation, % at 6 µM | 360,000 compounds, 0.56% hits | AID 540364;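 active = activation above the average of all compounds screened plus 3 SD, cutoff fixed separately per campaign, cut at about 7.5% in these data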;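 note: 0% = DMSO wells and 100% = 10 µM SAHA wells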
Env fusion inh: HIV envelope-mediated fusion inhibition; AID 651610; 360,000 compounds, 1.1% hits; HeLa-JRFL Env/CEM21 cell fusion, luciferase; inhibition, % at 12.3 µM;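 active = mean replicate inhibition score of at least 50 and every replicate individually at or above 50; inconclusive = only one of the two criteria met; inactive = mean below 50 and not all replicates reaching 50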;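 note: 0% = plate neutral controls and 100% = maraviroc near 300 nM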
CFTR F508del cor: correctors of CFTR F508del function in bronchial epithelial cells. 350,000 compounds, 0.36% hits. CFBE cells, YFP halide quenching; stimulated with forskolin plus potentiator P3; % fluorescence drop versus neutral controls. AID 720511. activity (quench increase), % at 7.58 µM;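 active = mean added fluorescence quench of at least 8% versus neutral control, with both replicates also reaching 8%; inconclusive = only one of the mean or replicate conditions met; inactive = mean below 8% and not both replicates reaching 8%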;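 note: cells transiently co-express mutant CFTR-F508del with the halide-sensitive YFP; corrector assay measuring rescue of mutant channel to the surface after 24 h compound exposure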
PAX8 reporter: inhibitors of PAX8 transcriptional activity in RMG-I cells. inhibition, % at 12.6 µM. RMG-I TPO-luciferase reporter, SteadyGlo, 24 h. 360,000 compounds, 1.2% hits;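 active = mean replicate inhibition at least 60% with every replicate also reaching 60%; inconclusive = only one of the two criteria is met; inactive = mean below 60% and not all replicates reaching 60%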;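 note: luciferase light reporting Pax8 driven TPO promoter activity; plate controls were median of neutral control wells for no effect and mitoxantrone controls for full effect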
EWS-Fli block: inhibitors of EWS/Fli oncoprotein transcriptional activity. inhibition, % at 12.6 µM. A673 NR0B1-luciferase reporter, viability-normalised. 350,000 compounds, 0.67% hits;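 active = mean inhibition of at least 50% after viability correction, with every replicate also passing that limit; inconclusive = mean reaches 50% but only one of two replicates passes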;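 note: firefly luciferase signal divided by Alamar Blue viability fluorescence both relative to DMSO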
GAA30 counter: counter-screen for GAA850 frataxin promoter activators: GAA30 promoter activation; shares compounds with FXN GAA850 act; HEK293 lucGAA30 FXN promoter luciferase, 24 h; DMSO = 0%, 5 µM ipriflavone = 100%; activation, % at 6 µM; 1,900 compounds, 66% hits; AID 588350;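 active = mean activation above the mean of solvent-only control wells plus 3 SD, cut at about 22% in these data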;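 note: counterscreen of GAA850 promoter hits where activity marks nonselective or luminescence artifacts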
FXN GAA850 conf: GAA850 FXN promoter activation confirmation. shares compounds with FXN GAA850 act. HEK293 lucGAA850 FXN promoter luciferase reporter, 24 h; 100% = activation by SAHA. activation, % at 6 µM. 1,900 compounds, 86% hits. AID 588351;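 active = mean activation above a set limit taken from the primary screen, cut at about 8% in these data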;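 note: 0% = DMSO wells and 100% = 10 µM SAHA wells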
* = called active by the depositor; u = inconclusive; x = no result given; [ ] = dose if it differs, or a comment. Sampled rows, rich in hits. Any-hit rate of the full collection: about 2.5%.

SMILES	FXN GAA850 act	Env fusion inh	CFTR F508del cor	PAX8 reporter	EWS-Fli block	GAA30 counter	FXN GAA850 conf
CCc1ccc(/C=N/Nc2ncnc3nc[nH]c23)cc1	11*	-24	0	-39	-25	132*	54*
NC1(C#Cc2ccc3c(=O)c4ccccc4sc3c2)CCCCC1	-4	-69	0	-72	5	x	x
O=c1[nH]cnc2c1c(-c1ccccc1)cn2-c1ccccc1	3	4	1	1	7	x	x
CCc1cccc(N=c2c([N+](=O)[O-])nn(-c3ccc4c(c3)OCCO4)n2O)c1	-1	38	0	101*	-11	x	x
O=C(CCN1C(=O)c2ccccc2C1=O)N1CCN(c2ccccc2)CC1	2	10	x	x	x	x	x
O=C(COc1ccccc1)Nc1ccc(NC(=O)c2ccco2)cc1	1	-8	-5	1	-11	x	x
O=C(NCCc1ccc(F)cc1)c1coc(=O)c(Br)c1	10*	-357	4	2	39	-6	17*
O=C(c1ccc2c(c1)OCO2)N1CC2(C1)[C@@H](c1ccccc1)[C@@H](CO)N2C(=O)C1CCC1	x	x	0	5	-2	x	x
COc1ccccc1Nc1nc(-c2cccs2)cs1	10*	x	-2	x	-102	126*	40*
CN1C(=O)c2cc(NC(=O)C3CC3)ccc2OC[C@@H]2O[C@H](CC(=O)NCC3CCCCC3)CC[C@H]21	x	-3[16.7 µM]	3	-11	9	x	x
O=C(/C=C/c1ccccc1)/C=C/c1ccccc1	7.9*	-243	x	3	x	32*	30*
CC(C)NC(=O)N(C)C[C@H]1OCCCC[C@H](C)Oc2ccc(NC(=O)c3ccccc3)cc2C(=O)N([C@@H](C)CO)C[C@H]1C	x	9[16.7 µM]	-1	2	x	x	x
C[C@H](CO)N1C[C@H](C)[C@H](CN(C)S(=O)(=O)c2ccccc2)Oc2c(NC(=O)c3ccncc3)cccc2C1=O	x	1[16.7 µM]	1	-16	4	x	x
Cc1c(C(=O)OCCOC(C)C)[nH]c2c1C(=O)CC(C)(C)C2	10.0*	6	-2	-35	-8	35*	13*
O=C(C[C@@H]1C=C[C@@H](NC(=O)CC2CC2)[C@H](CO)O1)NCC(F)(F)F	x	x	1	x	x	x	x
O=C(Nc1cc(F)ccc1F)N1CC(=O)N2[C@H](C1)[C@@H](c1ccc(-c3cccc(F)c3)cc1)[C@@H]2CO	x	x	-3	10	2	x	x
COc1cccc(C(=O)/C=C/Nc2cc(C)ccc2O)c1	11.0*	-168.9	x	x	x	46.8*	32.7*
Cc1ccc(S(=O)(=O)N(C)C[C@H]2Oc3ccc(NC(=O)Nc4cccc5ccccc45)cc3C(=O)N([C@@H](C)CO)C[C@@H]2C)cc1	x	-6[16.7 µM]	-2	8	-2	x	x
C[C@@H]1CCCCO[C@@H](CN(C)C(=O)CCCN(C)C)[C@@H](C)CN([C@H](C)CO)C(=O)c2cc(NC(=O)NC3CCCCC3)ccc2O1	x	5[16.7 µM]	-3	-20	-12	x	x
NC(=S)N/N=C/c1cn(-c2ccccc2)nc1-c1cccnc1	7.8*	-10	-2	-8	-47	63*	19*
CN(Cc1ccccc1)C(=O)c1cc2ccccc2o1	2	x	2	x	9	x	x
Cc1ccc(C2Oc3ccccc3C3=C2C(c2cccs2)n2ncnc2N3)cc1 (centres undefined)	1	102*	x	x	x	x	x
CCc1cccc(CC)c1NC(=O)/C(C#N)=C/c1ccccc1C(F)(F)F	8.0*	-2	x	16	x	-12	13*
O=C(/C=C/c1ccccc1[N+](=O)[O-])c1ccc(F)cc1	8.5*	-24	-2	-27	-9	57*	25*
C[C@@H]1CCCCO[C@H](CN(C)C)[C@@H](C)CN([C@@H](C)CO)C(=O)c2cc(NC(=O)NC3CCCCC3)ccc2O1	x	8[16.7 µM]	-3	-19	4	x	x
SMILES	FXN GAA850 act	Env fusion inh	CFTR F508del cor	PAX8 reporter	EWS-Fli block	GAA30 counter	FXN GAA850 conf
COC(=O)[C@]12CCCCC=C1N(CCC1=CCCCC1)C(=O)[C@H](CC(=O)N1CCN(C(=O)c3ccco3)CC1)C2	x	12	-2	79*	3	x	x
COC(=O)c1c(-c2ccccc2)csc1NC1=NS(=O)(=O)c2ccccc21	8.9*	x	x	-209	x	125*	43*
Cc1ccccc1S(=O)(=O)N1[C@@H](C#N)[C@H](c2ccc(-c3ccccc3)cc2)[C@@H]1CO	x	17[16.7 µM]	-2	-5	3	x	x
O=C(NCCCn1ccnc1)c1cc2cc([N+](=O)[O-])ccc2oc1=O	12*	-1	x	-32	x	11	7
COc1ccc(S(=O)(=O)Nc2ccc3c(c2)C(=O)N([C@@H](C)CO)C[C@H](C)[C@@H](CN(C)C(=O)c2ccncc2)OCCCC[C@H](C)O3)cc1	x	-20[16.7 µM]	2	-2	-5	x	x
N#C[C@H]1N[C@H](CO)[C@@H]1c1ccc(C#Cc2cccnc2)cc1	x	4[16.7 µM]	2	0	-14	x	x
COC(=O)[C@]12CCCCC=C1N(Cc1cccc3ccccc13)C(=O)[C@H](CC(=O)N1CCCC1)C2	x	20	0	3	3	x	x
CC(C)C#Cc1ccc2c(c1)O[C@H](CN(C)S(C)(=O)=O)[C@H](C)CN([C@H](C)CO)S2(=O)=O	x	3[16.7 µM]	0	x	10	x	x
Cc1nc(NC(=O)c2ccc(Br)s2)sc1C(=O)N(C)C	8.4*	-176.1	x	x	x	115.4*	32.6*
CN1[C@H](C(=O)NCC2CCCCC2)[C@@H](CO)[C@@H]2Cn3c(cccc3=O)[C@@H]21	x	x	-3	1	-3	x	x
CCN(CC(O)CON=C1c2ccccc2-c2ccccc21)S(=O)(=O)c1ccc(C)cc1 (centres undefined)	7.6*	79*	x	22	x	8	15*
Cc1cc(/C=C2\NC(=S)N(C)C2=O)ccc1N1CCCC1	7.6*	-17	x	-153	-80	107*	50*
Nc1c(C(=O)c2ccccc2)oc2ccc([N+](=O)[O-])cc12	8.3*	34	0	-103	-80	99*	35*
CC[C@@]1(C(=O)OC)N[C@H](CN(C)C(=O)Nc2ccc(C(F)(F)F)cc2)[C@@H]2C(=O)N(Cc3ccccc3)C(=O)[C@@H]21	8.9*	85*	3	11	3	27*	11*
CN(C1CCCCC1)S(=O)(=O)c1ccc(SCC(N)=O)nc1	0	-13	0	-136	-6	x	x
COc1ccc2c3c([nH]c2c1)[C@@H](CO)N(C(=O)C1CCC1)CC31CN(S(C)(=O)=O)C1	x	x	-1	x	30	x	x
CC(C)(C)c1ccc(/C=C/C(=O)Nc2nncs2)cc1	7.6*	-34	x	-42	-28	108*	39*
CCOC(=O)/C(C#N)=C/Nc1ccccc1OC	8.0*	-356	x	-166	x	92*	29*
CCc1cc(C(=O)Cc2ccccn2)c(O)cc1O	-1	2	-2	10	14	x	x
CN(C)/C=C/C(=O)c1ccc(Oc2ccccc2)cc1	7.8*	-25	x	-114	-95	103*	33*
COC(=O)c1ccc(NC(=O)CSC2=NCCN2)cc1	10.0*	-29	x	5	x	34*	16*
CCOc1ccc(NC(=O)CNC(=O)Cc2ccccc2)cc1	5	-10	-1	-1	-8	x	x
